PubChem BioAssay (NCATS)
Inconclusive results are not listed. Activity calls are given as the source filed them. Calls come from the whole dose curve; as a rule, active = well fitted curve in the direction sought with a large enough effect; inconclusive = small, poorly fitted or top-dose-only effect, or another doubt; inactive = no such curve, though single readings can be large; an effect the other way counts as inactive or inconclusive.

Tests used:
[1] = qHTS of pediatric cancer cell lines to identify multiple opportunities for drug repurposing: Primary screen for DAOY cells (AID 1347090); note: series mostly up to about 46 µM; nearly all actives have a fitted effect of over 55% in size
Procedure, shortened: (§1)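 Eight- or eleven-point concentration series, 48 h treatment at 37 degrees C in growth media; readout CellTiter-Glo luminescence. Potency and efficacy were taken from the concentration-response curves.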

[2] = qHTS of pediatric cancer cell lines to identify multiple opportunities for drug repurposing: Primary screen for SJ-GBM2 cells (AID 1347091)
Procedure, shortened: as §1

[3] = qHTS of pediatric cancer cell lines to identify multiple opportunities for drug repurposing: Primary screen for A673 cells (AID 1347092); note: nearly all actives have a fitted effect of over 45% in size
Procedure, shortened: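 A673 cells (500-1,000 cells/well in growth media) were pre-incubated 5 h at 37 degrees C, then exposed to compounds for 48 h. Viability was read as CellTiter-Glo luminescence; concentration-response curves came directly from the primary screen.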

[4] = qHTS of pediatric cancer cell lines to identify multiple opportunities for drug repurposing: Primary screen for SK-N-MC cells (AID 1347093); note: series mostly up to about 46 µM
Procedure, shortened: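 Metabolically active cells were quantified by ATP-dependent luminescence (CellTiter-Glo, 15 min at room temperature) following 48 h treatment. Cells had been plated at 500-1,000 per well and settled for 5 h beforehand.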

[5] = qHTS of pediatric cancer cell lines to identify multiple opportunities for drug repurposing: Primary screen for BT-37 cells (AID 1347094); note: series mostly up to about 57 µM
Procedure, shortened: (§2)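 Plated cells (500-1,000 per well, growth media) were allowed to settle for 5 hours, treated with compound dilutions for 48 hours, then lysed with CellTiter-Glo for 15 min at room temperature before luminescence reading.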

[6] = qHTS of pediatric cancer cell lines to identify multiple opportunities for drug repurposing: Primary screen for NB-EBc1 cells (AID 1347095)
Procedure, shortened: as §2

[7] = qHTS of pediatric cancer cell lines to identify multiple opportunities for drug repurposing: Primary screen for U-2 OS cells (AID 1347096); note: nearly all actives have a fitted effect of over 50% in size
Procedure, shortened: (§3)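 Cells (500-1,000/well) in growth media were settled 5 h at 37 degrees C, then given compounds for 48 h. Viability was read as CellTiter-Glo luminescence. Primary runs used MIPE at 11 points (0.78 nM-46 µM) and NPC at 8 points (0.59 nM-46 µM); follow-ups used 11 points.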

[8] = qHTS of pediatric cancer cell lines to identify multiple opportunities for drug repurposing: Primary screen for Saos-2 cells (AID 1347097); note: nearly all actives have a fitted effect of over 40% in size
Procedure, shortened: as §2

[9] = qHTS of pediatric cancer cell lines to identify multiple opportunities for drug repurposing: Primary screen for SK-N-SH cells (AID 1347098);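 note: DMSO served as neutral control and bortezomib at 2.3 µM as positive control; nearly all actives have a fitted effect of over 65% in size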
Procedure, shortened: (§4)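 Cells (500-1,000/well) rested 5 h, then received compounds for 48 h; metabolically active cells were measured by CellTiter-Glo luminescence. Final concentrations spanned up to 46 µM (MIPE, 11-point) or 0.59 nM-46 µM (NPC, 8-point) in primary screens, 11-point in follow-ups.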

[10] = qHTS of pediatric cancer cell lines to identify multiple opportunities for drug repurposing: Primary screen for NB1643 cells (AID 1347099); note: nearly all actives have a fitted effect of over 50% in size
Procedure, shortened: as §2

[11] = qHTS of pediatric cancer cell lines to identify multiple opportunities for drug repurposing: Primary screen for LAN-5 cells (AID 1347100)
Procedure, shortened: as §3

[12] = qHTS of pediatric cancer cell lines to identify multiple opportunities for drug repurposing: Primary screen for BT-12 cells (AID 1347101); note: nearly all actives have a fitted effect of over 25% in size
Procedure, shortened: as §4

[13] = qHTS of pediatric cancer cell lines to identify multiple opportunities for drug repurposing: Primary screen for Rh18 cells (AID 1347102); note: nearly all actives have a fitted effect of over 65% in size
Procedure, shortened: as §3

[14] = qHTS of pediatric cancer cell lines to identify multiple opportunities for drug repurposing: Primary screen for RD cells (AID 1347104); note: nearly all actives have a fitted effect of over 55% in size
Procedure, shortened: as §2

[15] = qHTS of pediatric cancer cell lines to identify multiple opportunities for drug repurposing: Primary screen for MG 63 (6-TG R) cells (AID 1347105); note: nearly all actives have a fitted effect of over 50% in size
Procedure, shortened: as §2

[16] = qHTS of pediatric cancer cell lines to identify multiple opportunities for drug repurposing: Primary screen for control Hh wild type fibroblast cells (AID 1347106);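 note: series mostly up to about 46 µM; a drop in luminescence marks cytotoxicity and a rise apparent proliferation; nearly all actives have a fitted effect of over 55% in size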
Procedure, shortened: as §3

[17] = qHTS of pediatric cancer cell lines to identify multiple opportunities for drug repurposing: Primary screen for Rh30 cells (AID 1347107); note: series mostly up to about 46 µM; nearly all actives have a fitted effect of over 75% in size
Procedure, shortened: as §3

[18] = qHTS of pediatric cancer cell lines to identify multiple opportunities for drug repurposing: Primary screen for OHS-50 cells (AID 1347103); note: nearly all actives have a fitted effect of over 40% in size
Procedure, shortened: as §4

[19] = qHTS of pediatric cancer cell lines to identify multiple opportunities for drug repurposing: Primary screen for Rh41 cells (AID 1347108);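 note: series mostly up to about 46 µM; luminescence drop marks cytotoxic hits; nearly all actives have a fitted effect of over 70% in size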
Procedure, shortened: as §2

Measured: Potency

CCC(=O)O[C@H]1[C@H](O[C@@H]2[C@@H](C)[C@H](O[C@H]3C[C@@](C)(OC)[C@@H](O)[C@H](C)O3)[C@@H](C)C(=O)O[C@H](CC)[C@@](C)(O)[C@H](O)[C@@H](C)C(=O)[C@H](C)C[C@@]2(C)O)O[C@H](C)C[C@@H]1N(C)C
not listed: [18] | [19]
inactive: all other assays above

Cc1cccc(C)c1NC(=O)c1ccc(N)cc1
not listed: [16]
inactive: all other assays above

CC(=O)N[C@@H](CCC(N)=O)C(=O)O
not listed: [18]
inactive: all other assays above

CCCCC(O)/C=C(C)/C=C/C=C/C(=O)N1CCCC1=O (centres undefined)
not listed: [16]
inactive: all other assays above

C[N+](C)(CCOc1ccccc1)Cc1cccs1
not listed: [18]
inactive: all other assays above

N#Cc1cc(NC(=O)C(=O)O)c(Cl)c(NC(=O)C(=O)O)c1
not listed: [14] | [17]
inactive: all other assays above

Cc1cnc(NS(=O)(=O)c2ccc(N)cc2)nc1
not listed: [18]
inactive: all other assays above

c1ccc2c(c1)CCc1ccccc1N2
not listed: [18]
inactive: all other assays above

CSc1ccc(/C=C2/C(C)=C(CC(=O)O)c3cc(F)ccc32)cc1
not listed: [15]
inactive: all other assays above

CC(C)=CCC/C(C)=C/CC/C(C)=C/CCC(=O)OC/C=C(\C)CCC=C(C)C
not listed: [18]
inactive: all other assays above

OC[C@]1(O)OC[C@@H](O)[C@H](O)[C@@H]1O
not listed: [18]
inactive: all other assays above

COc1cc(S(N)(=O)=O)cc(C(=O)O)c1OC
not listed: [18]
inactive: all other assays above

CCCc1ncc(C(=O)O)s1
not listed: [14]
inactive: all other assays above

OC1(c2ccccc2)CCNCC1
not listed: [15]
inactive: all other assays above

O=P(O)(O)OCC(O)CO (centres undefined)
not listed: [18]
inactive: all other assays above

COC(=O)c1cc(Cl)ccc1OC
not listed: [18]
inactive: all other assays above

COc1ccc2cc(C=O)ccc2c1
not listed: [15] | [17]
inactive: all other assays above

O=C(O)[C@H](O)[C@@H](O)[C@H](O[C@@H]1O[C@H](CO)[C@H](O)[C@H](O)[C@H]1O)[C@H](O)CO
not listed: [15] | [16]
inactive: all other assays above

CCOc1c(N2CCOCC2)cnn(C)c1=O
not listed: [18]
inactive: all other assays above

NC(=O)NC1N=C([O][Al])NC1=O (centres undefined)
not listed: [14]
inactive: all other assays above

CC(=O)CC/C=C(\C)CC/C=C(\C)CC/C=C(\C)CCC=C(C)C
not listed: [15]
inactive: all other assays above

CCC(=O)Oc1ccc2c(c1)CC[C@@H]1[C@@H]2CC[C@@]2(C)[C@H]1C[C@@H](OC(=O)CC)[C@@H]2OC(=O)CC
not listed: [15] | [18] | [19]
inactive: all other assays above

Nc1c(NC/C=C\COc2cc(CN3CCCCC3)ccn2)c(=O)c1=O
not listed: [12]
inactive: all other assays above

Oc1ccccc1
not listed: [11] | [15]
inactive: all other assays above

CC(=O)OC[C@H]1O[C@@H](OC(C)=O)[C@H](OC(C)=O)[C@@H]1OC(C)=O
not listed: [13] | [19]
inactive: all other assays above

Clc1ccc2c(c1)Nc1ccccc1S2
not listed: [12] | [18]
inactive: all other assays above

Cn1c(=O)c2c(ncn2CC(=O)O)n(C)c1=O
not listed: [13] | [15] | [17]
inactive: all other assays above

Cc1ccc(/C=N/n2c(-c3ccccc3)csc2=S)cc1
not listed: [12] | [15] | [18]
inactive: all other assays above

C[C@H](CN1CCCC1)C(=O)c1ccc(C(F)(F)F)cc1
not listed: [11] | [14]
inactive: all other assays above

CC1(C)O[C@@H]2C[C@H]3[C@@H]4C[C@H](F)C5=CC(=O)C=C[C@]5(C)[C@@]4(F)[C@@H](O)C[C@]3(C)[C@]2(C(=O)CO)O1
not listed: [11] | [15] | [17]
inactive: all other assays above
